Test results from PubChem BioAssay (NCATS).
Records with an inconclusive call do not appear. Activity calls are given as the source filed them. The call rests on the fitted dose curve; in most records, active means well fitted inhibition curve with a large enough effect; inconclusive means small, poorly fitted or top-dose-only effect; inactive means flat fitted curve, though single readings scatter.

What was measured:
GB4 = test: qHTS profiling for inhibitors of Plasmodium falciparum proliferation (AID 504749);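 further: 0% = DMSO vehicle and full inhibition = artemisinin control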; conditions: P. falciparum in erythrocytes, SYBR Green DNA, 72 h; series mostly up to 28.7 µM
Procedure, shortened: (§1)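 Parasite proliferation within erythrocytes, 72 h exposure. Endpoint: SYBR Green I fluorescence after overnight lysis at room temperature. Controls: 0.29 uM artemisinin, DMSO.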

HB3 = test: as above; conditions: P. falciparum in erythrocytes, SYBR Green DNA, 72 h; series mostly up to 28.7 µM
Procedure, shortened: as §1

ICS = test: as above; conditions: P. falciparum in erythrocytes, SYBR Green DNA, 72 h; series mostly up to 28.7 µM
Procedure, shortened: as §1

JCK = test: as above; conditions: P. falciparum in erythrocytes, SYBR Green DNA, 72 h; series mostly up to 28.7 µM
Procedure, shortened: as §1

N140 = test: as above; conditions: P. falciparum in erythrocytes, SYBR Green DNA, 72 h; series mostly up to 28.7 µM
Procedure, shortened: as §1

P93_24 = test: as above; conditions: P. falciparum in erythrocytes, SYBR Green DNA, 72 h; series mostly up to 28.7 µM
Procedure, shortened: as §1

P94_40 = test: as above; conditions: P. falciparum in erythrocytes, SYBR Green DNA, 72 h; series mostly up to 28.7 µM
Procedure, shortened: as §1

PAD = test: as above; conditions: P. falciparum in erythrocytes, SYBR Green DNA, 72 h; series mostly up to 28.7 µM
Procedure, shortened: as §1

PC15 = test: as above; conditions: P. falciparum in erythrocytes, SYBR Green DNA, 72 h; series mostly up to 28.7 µM
Procedure, shortened: as §1

PC26 = test: as above; conditions: P. falciparum in erythrocytes, SYBR Green DNA, 72 h; series mostly up to 28.7 µM
Procedure, shortened: as §1

PC49 = test: as above; conditions: P. falciparum in erythrocytes, SYBR Green DNA, 72 h; series mostly up to 28.7 µM
Procedure, shortened: as §1

SC27B = test: as above; conditions: P. falciparum in erythrocytes, SYBR Green DNA, 72 h; series mostly up to 28.7 µM
Procedure, shortened: as §1

TAB109 = test: as above; conditions: P. falciparum in erythrocytes, SYBR Green DNA, 72 h; series mostly up to 28.7 µM
Procedure, shortened: as §1

TAB113 = test: as above; conditions: P. falciparum in erythrocytes, SYBR Green DNA, 72 h; series mostly up to 28.7 µM
Procedure, shortened: as §1

TAB165 = test: as above; conditions: P. falciparum in erythrocytes, SYBR Green DNA, 72 h; series mostly up to 28.7 µM
Procedure, shortened: as §1

W2 = test: as above; conditions: P. falciparum in erythrocytes, SYBR Green DNA, 72 h; series mostly up to 28.7 µM
Procedure, shortened: as §1

CRL-7250 = normal cell line; test: Cytotoxic Profiling of Annotated Libraries Using Quantitative High-Throughput Screening (AID 1296008); conditions: Five cell lines viability, CellTiter-Glo ATP luminescence, 48-72 h; max response: hits give low values; on max response: on the % scale 0 is the no-effect control and ±100 the full control effect
Procedure, shortened: (§2)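 Compounds were pin-transferred onto cells and incubated 48 or 72 hr at 37 degree Celsius, 95% humidity. CellTiter-Glo was added, plates sat 10 min at room temperature, then ATP-coupled luminescence was imaged as the viability read-out.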

HEK293 = test: as above; conditions: Five cell lines viability, CellTiter-Glo ATP luminescence, 48-72 h; max response: hits give low values
Procedure, shortened: as §2

HaCat = test: as above; conditions: Five cell lines viability, CellTiter-Glo ATP luminescence, 48-72 h; max response: hits give low values
Procedure, shortened: as §2

KB-3-1 = test: as above; conditions: Five cell lines viability, CellTiter-Glo ATP luminescence, 48-72 h; max response: hits give low values
Procedure, shortened: as §2
Further: nearly all actives have a fitted effect of over 60% in size.

Cc1ccc(O)c(-n2nc3ccccc3n2)c1
inactive: Potency (GB4) | Potency (HB3) | Potency (ICS) | Potency (JCK) | Potency (N140) | Potency (P93_24) | Potency (P94_40) | Potency (PAD) | Potency (PC15) | Potency (PC26) | Potency (PC49) | Potency (SC27B) | Potency (TAB109) | Potency (TAB113) | Potency (TAB165) | Potency (W2) | max response (CRL-7250) -18.8% | max response (HEK293) -9.47% | max response (HaCat) -23.9% | max response (KB-3-1) -10.3%

C[C@H](O)[C@H](O)[C@H]1CNc2nc(N)[nH]c(=O)c2N1
inactive: outcome (CRL-7250) | outcome (HEK293) | max response (HaCat) 1.87% | max response (KB-3-1) 14% | outcome (KB-3-1)

CCOc1ccc2nc(S(N)(=O)=O)sc2c1
inactive: Potency (GB4) | Potency (HB3) | Potency (ICS) | Potency (JCK) | Potency (N140) | Potency (PAD) | Potency (PC26) | Potency (PC49) | Potency (SC27B) | Potency (TAB109) | Potency (TAB113) | Potency (TAB165) | Potency (W2) | max response (CRL-7250) -14% | max response (HEK293) -2.22% | max response (HaCat) -4.97% | max response (KB-3-1) 8.76%

Nc1ccc(O)c(C(=O)O)c1
inactive: Potency (GB4) | Potency (HB3) | Potency (ICS) | Potency (JCK) | Potency (N140) | Potency (P94_40) | Potency (PAD) | Potency (PC15) | Potency (PC26) | Potency (PC49) | Potency (SC27B) | Potency (TAB109) | Potency (TAB113) | Potency (TAB165) | Potency (W2) | outcome (CRL-7250) | max response (HEK293) -8.37% | outcome (HaCat) | max response (KB-3-1) 2.58%

CCCCCCCCCCCCCCCC(=O)OC(C)C
inactive: Potency (GB4) | Potency (HB3) | Potency (ICS) | Potency (JCK) | Potency (N140) | Potency (P93_24) | Potency (P94_40) | Potency (PAD) | Potency (PC15) | Potency (PC26) | Potency (PC49) | Potency (SC27B) | Potency (TAB109) | Potency (TAB113) | Potency (TAB165) | Potency (W2) | max response (CRL-7250) 3.48% | max response (HEK293) -10.5% | max response (HaCat) -20.5% | max response (KB-3-1) 12.9%

O=C(O)Cc1ccc(-c2ccccc2)cc1
inactive: Potency (GB4) | Potency (HB3) | Potency (ICS) | Potency (JCK) | Potency (N140) | Potency (P93_24) | Potency (P94_40) | Potency (PAD) | Potency (PC15) | Potency (PC26) | Potency (PC49) | Potency (SC27B) | Potency (TAB109) | Potency (TAB113) | Potency (TAB165) | Potency (W2) | max response (CRL-7250) -1.48% | max response (HEK293) -6.63% | max response (HaCat) -10.6% | max response (KB-3-1) -5.98%

Cc1ccc(C(=O)c2ccc(CC(=O)O)n2C)cc1
inactive: Potency (GB4) | Potency (HB3) | Potency (ICS) | Potency (JCK) | Potency (N140) | Potency (P93_24) | Potency (P94_40) | Potency (PAD) | Potency (PC15) | Potency (PC26) | Potency (PC49) | Potency (SC27B) | Potency (TAB109) | Potency (TAB113) | Potency (TAB165) | Potency (W2) | max response (CRL-7250) -1.54% | max response (HEK293) -2.23% | max response (HaCat) 2.78% | max response (KB-3-1) -6.96%

Nc1cc(-c2ccncc2)c[nH]c1=O
inactive: Potency (GB4) | Potency (HB3) | Potency (ICS) | Potency (JCK) | Potency (N140) | Potency (P93_24) | Potency (P94_40) | Potency (PAD) | Potency (PC15) | Potency (PC49) | Potency (SC27B) | Potency (TAB109) | Potency (TAB113) | Potency (TAB165) | Potency (W2) | outcome (CRL-7250) | max response (HEK293) 1.99% | max response (HaCat) 3.01% | max response (KB-3-1) 4.08%

CCC1C(=O)OCC1Cc1cncn1C (stereo not given)
inactive: Potency (GB4) | Potency (HB3) | Potency (ICS) | Potency (JCK) | Potency (N140) | Potency (P93_24) | Potency (P94_40) | Potency (PAD) | Potency (PC15) | Potency (PC26) | Potency (PC49) | Potency (SC27B) | Potency (TAB109) | Potency (TAB113) | Potency (TAB165) | Potency (W2) | outcome (CRL-7250) | max response (HEK293) 0.743% | max response (HaCat) 0.604% | max response (KB-3-1) -11.4%

CC1(C)[C@@H](O[C@H]2O[C@H](C(=O)O)[C@@H](O)[C@H](O)[C@H]2O[C@@H]2O[C@H](C(=O)O)[C@@H](O)[C@H](O)[C@H]2O)CC[C@]2(C)[C@H]3C(=O)C=C4[C@@H]5C[C@@](C)(C(=O)O)CC[C@]5(C)CC[C@@]4(C)[C@]3(C)CC[C@@H]12
inactive: max response (CRL-7250) -24.4% | max response (HEK293) -5.35% | max response (HaCat) -32.3% | max response (KB-3-1) 5.21% | outcome (KB-3-1)

C=CCCCCCCCCC(=O)O
inactive: Potency (GB4) | Potency (HB3) | Potency (ICS) | Potency (JCK) | Potency (N140) | Potency (P93_24) | Potency (P94_40) | Potency (PAD) | Potency (PC15) | Potency (PC26) | Potency (PC49) | Potency (SC27B) | Potency (TAB109) | Potency (TAB113) | Potency (TAB165) | Potency (W2) | max response (CRL-7250) 3.74% | outcome (HEK293) | max response (HaCat) 0.628% | max response (KB-3-1) 1.18%
